Calls of active or inactive are those of the source.
How the values were obtained:
[1] = test system: Human papillomavirus type 1a protein E7 (residues 44-93); assay: small molecules binding HPV E7 44-93 – biochemical, small-molecule microarray, residues 44-93, 635 nm fluorescence, primary screen (AID 1108); conditions: fluorescence 635 nm, higher = more signal;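 also: E7 fragment applied at 1 µg/mL in TBST for 1 h at 4 C; score combines spot fluorescence with its signal to noise ratio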
[2] = hepatitis C replication reporter changes, two-sided – Huh7 cells, luciferase reporter, HCV replication inhibitor project, primary screen (AID 1109); conditions: Huh7 HCV replicon luciferase reporter, 48 h; higher = more signal;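 also: huh7 hepatoma cells harbouring a luciferase neomycin HCV replicon reporter; luciferase luminescence as measure of HCV replicon replication; test concentration not given here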
[3] = target: Left-right determination factor 2 (Homo sapiens) (UniProt O00292); assay: small molecules binding LEFTY2 protein – biochemical, small-molecule microarray, 635 nm fluorescence scan, primary screen (AID 1110); conditions: higher = more signal
Sequence of Left-right determination factor 2 (Homo sapiens) (O00292 whole entry, looked up): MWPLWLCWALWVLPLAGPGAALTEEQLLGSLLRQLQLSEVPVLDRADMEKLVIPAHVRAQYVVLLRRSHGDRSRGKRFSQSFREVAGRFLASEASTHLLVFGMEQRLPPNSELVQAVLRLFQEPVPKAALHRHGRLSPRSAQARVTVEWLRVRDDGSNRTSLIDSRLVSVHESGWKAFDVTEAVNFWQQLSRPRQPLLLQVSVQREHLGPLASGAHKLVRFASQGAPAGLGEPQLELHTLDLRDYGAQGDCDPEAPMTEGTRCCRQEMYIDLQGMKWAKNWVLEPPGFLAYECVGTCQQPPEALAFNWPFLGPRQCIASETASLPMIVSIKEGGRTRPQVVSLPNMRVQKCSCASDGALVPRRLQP

[4] = target: Calmodulin-1 (Homo sapiens) (UniProt P0DP23); assay: small molecules binding calmodulin-1 with EGTA – biochemical, small-molecule microarray, Cy5-labelled CALM1, profiling panel (AID 1111); conditions: Cy5-CALM1 binding fluorescence, higher = more signal;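 also: labelled calmodulin applied in Tris saline Tween buffer holding calcium plus EGTA and DTT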
[5] = target: Calmodulin-1 (Homo sapiens) (UniProt P0DP23); assay: small molecules binding Ca-loaded calmodulin-1 – biochemical, small-molecule microarray, Cy5-labelled CALM1, plus calcium, artefact control for SMM control-protein annotation, profiling panel (AID 1112); conditions: Cy5-CALM1 binding fluorescence, higher = more signal;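 also: score merges spot fluorescence with signal to noise from triplicate slides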
[6] = probe aWnt5a binding to arrayed compounds – biochemical, biotinylated probe, 635/667 nm fluorescence, primary screen (AID 1113); conditions: small-molecule microarray, higher = more signal;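 also: score merges 667 nm fluorescence intensity with signal-to-noise per printed feature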
[7] = probe aShh binding to arrayed compounds – biochemical, biotinylated probe, 635/667 nm fluorescence, primary screen (AID 1114); conditions: small-molecule microarray, higher = more signal;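 also: probe is biotin-labelled aShh protein from a stem cell growth factor screen; measures binding of labelled protein to compounds printed on the slide; score merges feature fluorescence at 667 nm with signal-to-noise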
[8] = probe aNog binding to arrayed compounds – biochemical, biotinylated probe, 635/667 nm fluorescence, primary screen (AID 1115); conditions: small-molecule microarray, higher = more signal;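 also: probe is biotinylated aNog protein used at 0.15 µg/mL for 1 h at 4 C; z-score combines 667 nm fluorescence of each spot with its signal to noise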
[9] = target: Torsin-1A-interacting protein 1 (Homo sapiens) (UniProt Q5JTV8); assay: compound microarray binding of lysate hLAP1 – cell lysate, small-molecule microarray, COS7 lysate, 635/667 nm fluorescence, primary screen (AID 1116); conditions: 635 nm fluorescence, higher = more signal
Sequence of Torsin-1A-interacting protein 1 (Homo sapiens) (Q5JTV8 whole entry, looked up): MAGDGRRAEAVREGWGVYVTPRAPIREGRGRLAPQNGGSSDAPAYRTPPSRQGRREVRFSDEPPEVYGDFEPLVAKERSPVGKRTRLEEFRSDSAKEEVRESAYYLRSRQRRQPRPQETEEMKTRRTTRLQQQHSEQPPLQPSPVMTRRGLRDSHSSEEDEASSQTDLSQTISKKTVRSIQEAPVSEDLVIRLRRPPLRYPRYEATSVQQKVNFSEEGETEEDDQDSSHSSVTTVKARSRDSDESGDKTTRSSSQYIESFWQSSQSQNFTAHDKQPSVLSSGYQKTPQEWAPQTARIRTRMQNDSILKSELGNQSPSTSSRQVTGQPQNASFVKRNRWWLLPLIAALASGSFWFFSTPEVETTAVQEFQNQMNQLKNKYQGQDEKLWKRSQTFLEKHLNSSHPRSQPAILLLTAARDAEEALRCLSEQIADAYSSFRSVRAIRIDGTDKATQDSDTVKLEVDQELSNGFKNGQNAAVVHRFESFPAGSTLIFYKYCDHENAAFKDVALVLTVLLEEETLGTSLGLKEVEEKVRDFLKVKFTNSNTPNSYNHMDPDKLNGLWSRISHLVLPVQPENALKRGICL

[10] = target: Alpha-bungarotoxin (Bungarus multicinctus) (UniProt P60615); assay: compounds binding labelled alpha-BTX control protein – biochemical, small-molecule microarray, Alexa647 label, 635/667 nm fluorescence, artefact control for SMM control protein annotation, profiling panel (AID 1117); conditions: alpha-BTX-A647 binding fluorescence, higher = more signal
Sequence of Alpha-bungarotoxin (Bungarus multicinctus) (P60615 whole entry, looked up): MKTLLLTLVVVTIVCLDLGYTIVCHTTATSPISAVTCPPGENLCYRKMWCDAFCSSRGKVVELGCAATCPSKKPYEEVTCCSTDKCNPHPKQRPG

Albumin (Bos taurus) = Albumin (Bos taurus) (UniProt P02769); assay: compounds binding labelled BSA control protein – biochemical, small-molecule microarray, Alexa647 label, 635/667 nm fluorescence, artefact control for SMM control protein annotation, profiling panel (AID 1118); conditions: BSA-A647 binding, fluorescence 635 nm, higher = more signal;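 also: score merges 667 nm emission intensity and signal-to-noise per printed compound spot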
Sequence of Albumin (Bos taurus) (P02769 whole entry, looked up): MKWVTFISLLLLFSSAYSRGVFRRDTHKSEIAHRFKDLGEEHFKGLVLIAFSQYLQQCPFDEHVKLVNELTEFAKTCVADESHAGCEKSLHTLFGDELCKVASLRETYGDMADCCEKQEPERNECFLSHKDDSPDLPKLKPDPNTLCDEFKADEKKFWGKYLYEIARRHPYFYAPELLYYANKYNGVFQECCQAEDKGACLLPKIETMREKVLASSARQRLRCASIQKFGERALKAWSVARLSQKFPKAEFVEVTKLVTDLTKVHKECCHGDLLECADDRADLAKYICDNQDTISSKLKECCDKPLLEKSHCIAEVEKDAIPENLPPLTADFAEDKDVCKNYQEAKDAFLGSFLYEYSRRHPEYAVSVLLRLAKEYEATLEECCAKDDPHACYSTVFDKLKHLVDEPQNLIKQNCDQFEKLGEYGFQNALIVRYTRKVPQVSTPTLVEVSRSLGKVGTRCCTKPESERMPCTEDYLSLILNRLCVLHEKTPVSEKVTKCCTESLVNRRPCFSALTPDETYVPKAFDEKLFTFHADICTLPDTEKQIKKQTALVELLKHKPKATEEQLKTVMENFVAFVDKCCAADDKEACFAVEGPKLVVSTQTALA

[11] = probe aXIP binding to arrayed compounds – biochemical, NeuroSMM set, 635/667 nm fluorescence, primary screen (AID 1119); conditions: small-molecule microarray, higher = more signal, called active from +8 up or from −8 down;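 also: probe is the protein aXip251-270 applied at 1 µg/mL to compound-printed slides; binding of probe to printed compounds measured as 667 nm fluorescence plus signal to noise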
[12] = probe aNOTCH3 binding on compound microarray – biochemical, small-molecule microarray, 635/667 nm fluorescence, primary screen (AID 1120); conditions: higher = more signal;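 also: probe is a biotin-tagged antibody raised against NOTCH3 rather than NOTCH3 protein; score merges spot fluorescence near 667 nm with spot signal to noise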
[13] = probe aNOTCH2 binding on compound microarray – biochemical, small-molecule microarray, 635/667 nm fluorescence, primary screen (AID 1121); conditions: higher = more signal;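 also: score merges feature fluorescence read at 667 nm with its signal to noise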
[14] = target: Carbonic anhydrase 2 (Homo sapiens) (UniProt P00918); assay: compounds binding carbonic anhydrase 2 – biochemical, small-molecule microarray, Alexa647-labelled CAII, profiling panel (AID 1122); conditions: CAII-A647 binding fluorescence, higher = more signal
[15] = COS7 lysate on small-molecule microarray, probe aHis, 635 nm (AID 1123); conditions: COS7 cell lysate, fluorescence, higher = more signal;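 also: z-score combines 667nm fluorescence intensity with signal-to-noise per printed compound spot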
[16] = probe aLAP1 signal on lysate-treated microarray – cell lysate, small-molecule microarray, COS7 lysate, primary screen (AID 1124); conditions: probe aLAP1, fluorescence, higher = more signal;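 also: lysate comes from COS7 cells expressing LAP1 and is applied at 0.3 µg/mL; score merges spot fluorescence near 667 nm with signal-to-noise over triplicate slides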
Sam68 (KHDRBS1) = assay: compounds binding KHDRBS1 protein – biochemical, small-molecule microarray, 635 nm fluorescence, primary screen (AID 1125); conditions: higher = more signal;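 also: score merges 667 nm channel intensity with signal to noise over triplicate slides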
[17] = test system: Chordin-like protein 2 (CHRDL2); assay: compounds binding chordin-like 2 – biochemical, small-molecule microarray, 635 nm fluorescence, primary screen (AID 1126); conditions: fluorescence 635 nm, higher = more signal;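 also: printed compound slides probed with Chrdl2 protein at 4 µg/mL for 1 h at 4 C; score merges 667 nm emission intensity with signal to noise over three replicate slides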
[18] = target: Concanavalin-A (Canavalia ensiformis) (UniProt P02866); assay: compounds binding concanavalin A lectin – biochemical, small-molecule microarray, Alexa647 label, 635 nm, artefact control for SMM control protein annotation, primary screen (AID 1127); conditions: ConA-A647 binding fluorescence, higher = more signal;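 also: z combines 667 nm emission intensity with signal-to-noise across three replicate slides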
Sequence of Concanavalin-A (Canavalia ensiformis) (P02866 whole entry, looked up): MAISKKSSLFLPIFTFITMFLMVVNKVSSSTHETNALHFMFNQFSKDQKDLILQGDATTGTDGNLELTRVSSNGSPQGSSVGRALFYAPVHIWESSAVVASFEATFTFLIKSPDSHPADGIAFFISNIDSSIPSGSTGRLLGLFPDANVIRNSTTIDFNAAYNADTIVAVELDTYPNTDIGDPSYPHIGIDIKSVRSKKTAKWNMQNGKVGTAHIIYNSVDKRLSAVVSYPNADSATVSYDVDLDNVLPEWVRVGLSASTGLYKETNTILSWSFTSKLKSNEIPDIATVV

Compound	composite z-score [1]	z-score [2]	composite z-score [3]	composite z-score [4]	composite z-score [5]	composite z-score [6]	composite z-score [7]	composite z-score [8]	composite z-score [9]	composite z-score [10]	composite z-score (Albumin (Bos taurus))	composite Z-score [11]	composite z-score [12]	composite z-score [13]	composite z-score [14]	composite z-score [15]	composite z-score [16]	composite z-score (Sam68 (KHDRBS1))	composite z-score [17]	composite z-score [18]
CCCC[C@@H](O)C1=C(COc2ccccc2)Cn2c(=O)n(-c3ccccc3)c(=O)n2[C@H]1CO	-0.616	-1.52	0.0253	-0.634	-0.116	-0.124	-0.248	-0.182	-0.222	-1.62	-0.0711	-0.116 (inactive)	-0.187	-0.148	-0.0781	0.725	0.148	-0.247	0.0826	-0.494
CC(C)C[C@@H]1NC(=O)[C@@]23C(=O)N[C@@H](Cc4ccccc4)C2[C@H](C)[C@@]2(C)O[C@H]2C3/C=C/C/C=C\CNC(=O)[C@@H]2CCCN2C1=O (stereo not given in full)	-0.282	-0.972	0.283	-0.749	-0.721	-0.124	-0.138	-0.219	-0.22	-0.442	0.777	0.572 (inactive)	-0.0026	-0.129	0.391	-0.351	0.339	-0.747	0.698	-0.838
COc1ccccc1CN1C(=O)c2ccccc2[C@@]2(Cc3ccccc3N(C3CC3)C2=O)[C@@H]1c1ccc(CO)cc1	-0.447	-0.344	-0.921	0.117	-0.164	-0.131	0.0062	-0.422	-0.455	0.134	0.0999	0.794 (inactive)	-0.15	-0.112	0.669	0.165	-0.978	-0.557	-0.39	0.107
CCCC=C(CCC)[C@@H](NS(=O)(=O)CC)c1ccccc1	1.37	-2.68	-0.0866	1.37	0.855	0.0516	0.949	1.26	0.806	0.157	0.929	-0.112 (inactive)	0.096	-0.0194	0.532	1.68	0.177	1.29	-0.462	1.04
C=CCC(OC(C)=O)[C@@H]1[C@@H](N(Cc2cccc3ccccc23)C(=O)c2ccc(C)cc2)c2cc(OCCCO)ccc2N1C(=O)c1ccc2ccccc2c1 (stereo not given in full)	-0.44	-0.945	0.346	-0.0236	-0.0542	0.0229	-0.0793	-0.329	0.139	0.132	-0.0007	0.0941 (inactive)	0.0311	-0.0924	0.0697	0.583	-0.27	-0.044	0.224	-0.525
OCc1ccc(-c2cc[n+](Cc3cccc(OC(F)(F)F)c3)cc2)cc1	1.19	0.717	1.36	-0.245	-0.196	-0.0006	-0.0146	0.425	1.08	1.9	0.503	0.372 (inactive)	0.11	-0.0254	0.894	0.813	1.08	0.981	1.49	1.08
COC(=O)C(CC#Cc1ccc2c(c1)[C@]1(C(=O)N2)[C@H](c2ccccc2OCCO)N2[C@H](c3ccccc3)[C@H](c3ccccc3)OC(=O)[C@H]2[C@@H]1C(=O)Nc1nc2ccccc2s1)C(=O)OC	1.41	-2.02	0.397	0.973	-0.196	-0.0239	0.233	-0.466	0.874	1.5	0.67	-0.364 (inactive)	0.106	-0.0928	0.226	1.9	0.379	1.31	0.19	1.15
O=C1O[C@H](c2ccccc2)[C@H](c2ccccc2)N2[C@H]1[C@@H](C(=O)NC[C@H](O)c1ccccc1)[C@]1(C(=O)Nc3ccccc31)[C@H]2c1ccccc1OCCO	1.4	-3.34	-0.11	1.31	0.376	-0.027	1.47	2.84	1.41	2.46	0.426	0.16 (inactive)	-0.171	-0.138	0.613	1.84	0.571	0.772	0.0939	1.02
C=C(/C(=C/C[C@@H](OC(C)=O)c1ccccc1OCCO)c1cnc2ccccc2c1)C(C)C	0.0976	-1.61	0.0798	-0.353	-0.236	0.122	0.0328	0.291	0.148	1.01	0.23	1.17 (inactive)	-0.0784	-0.0859	0.571	0.503	-0.0618	0.778	0.474	0.871
CC(C)C(CO)N1C(=O)[C@@H]2[C@H]3C(=O)OCC=C[C@H]3OC23C=CCN(Cn2nnc4ccccc42)C(=O)[C@@H]13 (stereo not given in full)	-0.484	-0.634	-0.734	-0.323	0.608	-0.226	0.35	-0.358	-0.273	-0.284	-1.25	-0.274 (inactive)	-0.226	-0.204	0.931	-0.0704	-0.215	-0.821	-1.73	-1.34
CC(=O)NCCCC[C@@H]1NC(=O)[C@H]2C[C@@H](C(=O)NCCCCCN)[C@@H](c3cccc(OCCO)c3)N2C1=O	0.783	0.572	0.0306	1.27	1.35	-0.0403	-0.0119	-0.392	0.718	1.82	0.796	-0.306 (inactive)	0.0493	-0.0878	0.715	0.898	0.2	0.993	0.218	1.2
COCCOC(=O)N1C(=O)[C@@]2(c3cc(C#CC4(O)CCCCCC4)ccc31)[C@H](C(=O)N1CCN(c3ncccn3)CC1)[C@H]1C(=O)O[C@H](c3ccccc3)[C@H](c3ccccc3)N1[C@@H]2c1ccc(O)cc1	0.958	-1.69	-0.28	1.56	1.05	0.0633	0.128	-0.261	1.53	1.61	0.886	0.528 (inactive)	-0.0006	-0.0795	0.35	1.12	0.73	1.22	-0.35	1.11
